Assay results from PubChem BioAssay (Tox21).
Unmarked numbers belong to inactive results. Records with an inconclusive call do not appear. A call without a number means that no potency is given here. Active and inactive are the calls of the source. Unless noted, calls come from the whole dose curve.

Legend:
[1] = Nuclear factor erythroid 2-related factor 2/antioxidant responsive element (Nrf2/ARE) small molecule agonists: qHTS cell viability counter screen in human keratinocytes (AID 1919968; active = well fitted curve in the direction sought with a large enough effect in the repeat runs; an effect the other way counts as inactive or inconclusive; note: nearly all actives have a fitted effect of over 55% in size; note: potency is the fitted concentration of half-maximal effect)
Summary of the method: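 KeratinoSens cells (HaCaT keratinocytes stably carrying an ARE-luciferase reporter) were seeded at 1,500 cells/well and rested 5 h at 37 C/5% CO2. They were then exposed to compounds in DMSO for 23 h. Viability was read by CellTiter-Fluor fluorescence after 1 h.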

[2] = biological target: Gonadotropin-releasing hormone receptor (Homo sapiens) (UniProt P30968); assay: Human gonadotropin-releasing hormone receptor (GnRHR) small molecule agonists, calcium flux assay in GnRHR-HEK293 cells (AID 1920063); note: nearly all actives have a fitted effect of over 35% in size
Chain of Gonadotropin-releasing hormone receptor (Homo sapiens) (P30968 whole entry, looked up): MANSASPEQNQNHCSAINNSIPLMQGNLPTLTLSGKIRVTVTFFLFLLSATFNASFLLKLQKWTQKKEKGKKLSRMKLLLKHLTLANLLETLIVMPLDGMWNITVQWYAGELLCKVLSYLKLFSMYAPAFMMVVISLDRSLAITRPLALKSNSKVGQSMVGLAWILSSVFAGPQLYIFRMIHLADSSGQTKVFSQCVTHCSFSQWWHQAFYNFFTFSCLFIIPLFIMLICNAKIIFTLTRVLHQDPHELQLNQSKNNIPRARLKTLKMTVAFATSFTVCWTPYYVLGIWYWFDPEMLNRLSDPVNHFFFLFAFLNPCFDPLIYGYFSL
Summary of the method: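 HEK293 cells stably expressing human GnRHR were plated 18 h at 37 °C, loaded with calcium dye 1 h at 37 °C, then given compound in agonist mode; fluorescence (Ex/Em 480/540) read kinetically for 3 min at 1 s intervals.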

[3] = biological target: KiSS-1 receptor (Homo sapiens) (UniProt Q969F8); assay: Human kisspeptin (KISS1R) small molecule agonists, calcium flux assay in KISS1R-HEK293 cells (AID 1920064; active = well fitted curve in the direction sought with a large enough effect in the repeat runs; an effect the other way counts as inactive or inconclusive)
Chain of KiSS-1 receptor (Homo sapiens) (Q969F8 whole entry, looked up): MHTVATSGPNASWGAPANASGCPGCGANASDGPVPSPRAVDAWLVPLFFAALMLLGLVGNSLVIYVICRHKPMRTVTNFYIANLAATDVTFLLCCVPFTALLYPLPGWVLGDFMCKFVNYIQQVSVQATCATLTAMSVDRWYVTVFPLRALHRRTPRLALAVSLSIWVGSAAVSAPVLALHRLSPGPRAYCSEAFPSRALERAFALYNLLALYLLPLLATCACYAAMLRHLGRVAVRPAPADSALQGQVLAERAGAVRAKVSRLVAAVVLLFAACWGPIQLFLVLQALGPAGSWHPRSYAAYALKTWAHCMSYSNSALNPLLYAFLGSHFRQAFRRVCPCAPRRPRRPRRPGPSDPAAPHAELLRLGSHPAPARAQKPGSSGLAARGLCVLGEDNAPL
Summary of the method: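 HEK293 cells stably expressing human KISS1R were plated 18 h at 37 °C, loaded with calcium dye for 1 h at 37 °C, then given compound by pin tool. Fluorescence (Ex/Em 480/540) was read kinetically for 3 min.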

[4] = G protein-coupled receptor (GPCR) small molecule agonists, calcium flux assay: HEK293 wild type cell line counter screen (AID 1920065)
Summary of the method: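 Cells were plated and cultured 18 h at 37 C/5% CO2, then loaded with calcium dye for 1 h at 37 C. Compounds in DMSO were pin-transferred in agonist mode, and fluorescence (Ex/Em 480/540) was read kinetically for 3 min at 1 s intervals.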

[5] = p53 small molecule agonists, cell-based qHTS assay with human liver microsomes (AID 1963577)
Summary of the method: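 Compounds act here after metabolic activation: human liver microsomes and NADPH, both at 0.5 mg/mL final, were co-added to p53RE-bla cells. Incubation ran 16 h at 37 C, followed by LiveBLAzer detection.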

[6] = p53 small molecule agonists, cell-based qHTS assay with rat liver microsomes (AID 1963578)
Summary of the method: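 Read-out is beta-lactamase reporter fluorescence (LiveBLAzer, 2 h, room temperature, dark) in p53RE-bla cells treated 16 h at 37 C with compound, rat liver microsomes and NADPH, both 0.5 mg/mL final.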

[7] = p53 small molecule agonists, cell-based qHTS assay with human liver microsomes: qHTS cell viability counter screen (AID 1963579); note: nearly all actives have a fitted effect of over 45% in size; note: potency is the fitted concentration of half-maximal effect
Summary of the method: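 Cells carrying the p53 response-element beta-lactamase reporter are treated for 16 h at 37 C with test compounds in the presence of human liver microsomes and NADPH (both 0.5 mg/mL final); ATP-based CellTiter-Glo luminescence then reports viability.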

[8] = p53 small molecule agonists, cell-based qHTS assay with rat liver microsomes: qHTS cell viability counter screen (AID 1963580); note: nearly all actives have a fitted effect of over 45% in size; note: potency is the fitted concentration of half-maximal effect
Summary of the method: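 HCT-116 p53RE-bla, 4,000 cells/well, 5 h pre-incubation; cpd + rat liver microsomes 0.5 mg/mL + NADPH 0.5 mg/mL (final); 16 h, 37 C; CellTiter-Glo, 30 min RT; luminescence.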

[9] = p53 small molecule agonists, cell-based qHTS assay: qHTS cell viability counter screen (AID 1963581); note: nearly all actives have a fitted effect of over 45% in size; note: potency is the fitted concentration of half-maximal effect
Summary of the method: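 p53RE-bla HCT-116 cells were exposed to compounds for 16 h at 37 C; after the beta-lactamase FRET read in the same wells, CellTiter-Glo was added and luminescence (intracellular ATP) read after 30 min at room temperature.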

[10] = p53 small molecule agonists, cell-based qHTS assay (AID 1963582; active = well fitted activation curve with a large enough effect in the signal ratio in the repeat runs, not every such curve was filed as active; the % refers to the signal ratio)
Summary of the method: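 p53RE-bla beta-lactamase reporter cells rested 5 h at 37 C/5% CO2, then received compounds in DMSO by pin transfer and were incubated 16 h at 37 C. LiveBLAzer B/G FRET substrate was loaded for 2 h at room temperature before fluorescence reading.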

[11] = biological target: 5-hydroxytryptamine receptor 2A (Homo sapiens) (UniProt P28223); assay: 5-hydroxytryptamine receptor 2A (HTR2A) small molecule antagonists, cell-based qHTS assay (AID 1963586); note: nearly all actives have a fitted effect of over 45% in size
Chain of 5-hydroxytryptamine receptor 2A (Homo sapiens) (P28223 whole entry, looked up): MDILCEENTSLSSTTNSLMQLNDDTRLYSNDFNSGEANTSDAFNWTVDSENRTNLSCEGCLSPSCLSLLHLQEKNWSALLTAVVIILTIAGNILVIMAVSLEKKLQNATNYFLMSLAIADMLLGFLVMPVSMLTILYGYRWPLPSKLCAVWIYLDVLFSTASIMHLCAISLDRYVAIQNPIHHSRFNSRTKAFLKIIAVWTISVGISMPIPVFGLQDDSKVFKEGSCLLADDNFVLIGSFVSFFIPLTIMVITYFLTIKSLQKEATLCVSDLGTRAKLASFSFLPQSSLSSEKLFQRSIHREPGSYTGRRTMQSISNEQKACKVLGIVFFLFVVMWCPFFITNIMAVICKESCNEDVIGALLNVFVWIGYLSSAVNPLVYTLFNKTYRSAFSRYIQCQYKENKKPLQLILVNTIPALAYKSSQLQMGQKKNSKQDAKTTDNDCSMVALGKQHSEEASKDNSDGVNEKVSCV
Summary of the method: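 Antagonist-mode intracellular calcium assay: DOI (4 nM) added after 5 min compound pre-incubation at room temperature to dye-loaded HTR2A-CHO cells. Fluorescence followed for 3 min, sampled every second.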

[12] = biological target: Muscarinic acetylcholine receptor M1 (Homo sapiens) (UniProt P11229); assay: Cholinergic receptor muscarinic 1 (CHRM1) small molecule antagonists, cell-based qHTS assay (AID 1963588); note: nearly all actives have a fitted effect of over 40% in size; note: potency is the fitted concentration of half-maximal effect
Chain of Muscarinic acetylcholine receptor M1 (Homo sapiens) (P11229 whole entry, looked up): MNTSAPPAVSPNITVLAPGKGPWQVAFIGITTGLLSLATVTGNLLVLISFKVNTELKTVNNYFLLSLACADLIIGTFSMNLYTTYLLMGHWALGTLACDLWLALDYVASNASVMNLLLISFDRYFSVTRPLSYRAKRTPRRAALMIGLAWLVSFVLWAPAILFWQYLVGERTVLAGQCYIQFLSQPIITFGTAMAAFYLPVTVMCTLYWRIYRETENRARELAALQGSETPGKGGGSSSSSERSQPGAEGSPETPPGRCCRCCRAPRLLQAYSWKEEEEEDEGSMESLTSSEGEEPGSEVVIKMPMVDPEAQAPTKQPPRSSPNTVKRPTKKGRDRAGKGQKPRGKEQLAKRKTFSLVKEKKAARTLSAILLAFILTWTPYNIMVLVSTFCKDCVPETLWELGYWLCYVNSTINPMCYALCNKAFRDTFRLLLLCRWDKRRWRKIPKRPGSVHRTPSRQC
Summary of the method: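 CHRM1-CHO calcium-flux assay, antagonist mode. Cells were seeded 18 h, dye-loaded 1 h at 37 C and given compound for 5 min at RT, then acetylcholine was added at 50nM. FDSS fluorescence was read 3 min; 15 concentrations, three runs.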

[13] = biological target: Muscarinic acetylcholine receptor M1 (Homo sapiens) (UniProt P11229); assay: Cholinergic receptor muscarinic 1 (CHRM1) small molecule agonists, cell-based qHTS assay (AID 1963589); note: nearly all actives have a fitted effect of over 35% in size
Summary of the method: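 CHO cells stably expressing human CHRM1, seeded 18 h at 37 C/5% CO2, dye-loaded 1 h at 37 C, then given compound in agonist mode; intracellular calcium fluorescence read kinetically at 1 s intervals. Fifteen concentrations, three independent runs.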

[14] = biological target: Beta-2 adrenergic receptor (Homo sapiens) (UniProt P07550); assay: Adrenergic beta2 receptor (ADRB2) small molecule antagonists, cell-based qHTS assay (AID 1963592); note: series mostly up to about 92 µM; nearly all actives have a fitted effect of over 50% in size
Chain of Beta-2 adrenergic receptor (Homo sapiens) (P07550 whole entry, looked up): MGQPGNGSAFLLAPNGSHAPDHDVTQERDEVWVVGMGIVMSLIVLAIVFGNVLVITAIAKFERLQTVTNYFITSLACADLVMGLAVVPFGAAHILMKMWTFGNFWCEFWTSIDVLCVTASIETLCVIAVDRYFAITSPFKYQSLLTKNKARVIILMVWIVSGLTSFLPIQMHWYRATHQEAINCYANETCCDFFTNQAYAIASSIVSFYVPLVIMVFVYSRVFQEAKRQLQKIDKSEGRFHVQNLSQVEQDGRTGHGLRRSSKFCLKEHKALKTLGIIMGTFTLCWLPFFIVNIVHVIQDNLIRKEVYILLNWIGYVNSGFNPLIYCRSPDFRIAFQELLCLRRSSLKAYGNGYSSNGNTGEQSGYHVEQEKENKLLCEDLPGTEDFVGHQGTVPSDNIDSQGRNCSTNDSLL
Summary of the method: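 Cells (CHO, stable ADRB2 overexpression) incubated 18-20hr at 37C; compounds added from DMSO; agonist mix (1nM isoproterenol, 100uM IBMX, 25uM Ro-20-1724) added; 0.5hr RT; d2-cAMP and anti-cAMP-cryptate added; 1hr RT; 665/615 nm read.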

[15] = biological target: Beta-2 adrenergic receptor (Homo sapiens) (UniProt P07550); assay: Adrenergic beta2 receptor (ADRB2) small molecule agonists, cell-based qHTS assay (AID 1963593);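 note: CHO cells stably overexpressing human ADRB2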
Summary of the method: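 CHO cells stably over-expressing ADRB2 were plated overnight at 37C, then dosed with compounds plus a stimulation mix containing 100uM IBMX and 25uM Ro-20-1724 for 0.5hr at room temperature. cAMP was measured by HTRF competition, 1hr.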

[16] = biological target: D(2) dopamine receptor (Homo sapiens) (UniProt P14416); assay: Dopamine D2 receptor (DRD2) small molecule agonists, cell-based qHTS assay (AID 1963594); note: nearly all actives have a fitted effect of over 35% in size
Chain of D(2) dopamine receptor (Homo sapiens) (P14416 whole entry, looked up): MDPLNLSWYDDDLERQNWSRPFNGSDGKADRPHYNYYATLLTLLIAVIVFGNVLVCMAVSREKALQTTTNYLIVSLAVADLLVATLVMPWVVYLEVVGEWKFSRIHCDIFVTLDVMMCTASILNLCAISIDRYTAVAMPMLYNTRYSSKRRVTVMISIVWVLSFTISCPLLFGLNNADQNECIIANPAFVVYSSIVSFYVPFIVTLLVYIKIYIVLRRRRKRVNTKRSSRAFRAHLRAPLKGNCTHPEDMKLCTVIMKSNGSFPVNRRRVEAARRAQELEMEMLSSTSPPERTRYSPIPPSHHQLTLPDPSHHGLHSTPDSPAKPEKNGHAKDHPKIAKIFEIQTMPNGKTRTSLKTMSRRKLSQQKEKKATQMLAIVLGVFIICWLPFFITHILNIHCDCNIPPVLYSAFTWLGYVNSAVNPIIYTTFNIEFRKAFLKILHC
Summary of the method: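 cAMP accumulation in DRD2-HEK293 cells measured by HTRF after 1 h detection; compounds added 10 min before NKH477 (200nM […]) forskolin-analogue stimulation, 30 min at room temperature, with Ro20-1724 present at 0.1 mM final.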

[17] = biological target: D(2) dopamine receptor (Homo sapiens) (UniProt P14416); assay: Dopamine D2 receptor (DRD2) small molecule antagonists, cell-based qHTS assay (AID 1963595; active = well fitted inhibition curve with a large enough effect in the signal ratio in the repeat runs, with a control signal flat; the % refers to the signal ratio)
Summary of the method: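 HTRF cAMP read-out at 665 and 620 nm emission (340 nm excitation). Antagonist mode: compounds were tested against 12 nM quinpirole in DRD2-HEK293 cells, with 200 nM NKH477 raising cAMP and 0.1 mM Ro20-1724 blocking its breakdown.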

[18] = biological target: 5-hydroxytryptamine receptor 2A (Homo sapiens) (UniProt P28223); assay: 5-hydroxytryptamine receptor 2A (HTR2A) small molecule agonists, cell-based qHTS assay (AID 1963587); note: nearly all actives have a fitted effect of over 30% in size
Summary of the method: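 Kinetic calcium-flux fluorescence (2 min, 1 sec intervals) after compound addition in agonist mode. HTR2A-CHO cells were cultured 18 h, then dye-loaded 1 h at 37 C.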

[19] = cAMP Responsive Elements (CRE) small molecule agonists, cell-based qHTS assay (AID 1963590)
Summary of the method: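 CRE-bla HEK 293T cells in DMEM with 10% dialyzed FBS, NEAA, pyruvate and 25 mM HEPES were plated 18 h at 37 C/5% CO2, then exposed to compounds in DMSO for 3 h before LiveBLAzer B/G FRET substrate addition.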

[20] = cAMP Responsive Elements (CRE) small molecule antagonists, cell-based qHTS assay (AID 1963591; active = well fitted inhibition curve with a large enough effect in the signal ratio in the repeat runs, not every such curve was filed as active; the % refers to the signal ratio)
Summary of the method: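 CRE-bla HEK293T cells were plated 18 h at 37 °C/5% CO2, pinned with compound in DMSO, then stimulated with NKH477 at 0.25 uM final for 3 h. LiveBLAzer B/G FRET substrate was added and plates incubated 2 h at room temperature.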

| SMILES | Potency [1] | Potency [2] | Potency [3] | Potency [4] | Potency [5] | Potency [6] | Potency [7] | Potency [8] | Potency [9] | Potency [10] | Potency [11] | Potency [12] | Potency [13] | Potency [14] | Potency [15] | Potency [16] | Potency [17] | Potency [18] | Potency [19] | Potency [20] |
| --- | --- | --- | --- | --- | --- | --- | --- | --- | --- | --- | --- | --- | --- | --- | --- | --- | --- | --- | --- | --- |
| CCOC(=O)[C@@H](C)Oc1ccc(Oc2nc3ccc(Cl)cc3o2)cc1 | inactive | inactive | inactive | inactive | inactive | inactive | inactive | inactive | inactive | inactive | inactive | inactive | inactive | inactive | inactive | inactive | inactive |  |  |  |
| CSc1c(Cl)c(Cl)c(Cl)c(Cl)c1Cl | inactive | inactive | inactive | inactive | inactive | inactive | inactive | inactive | inactive | inactive | inactive |  | inactive | inactive | inactive | inactive | inactive | inactive | inactive | inactive |
| CC1(C)CCC[C@]2(C)[C@H]3CC(=O)O[C@]3(C)CC[C@@H]12 | inactive | inactive | inactive | inactive | inactive | inactive | inactive | inactive | inactive | inactive | inactive |  | inactive | inactive |  | inactive |  |  |  |  |
| Cc1cccc(OCCOc2cccc(C)c2)c1 | inactive | inactive | inactive | inactive | inactive | inactive | inactive | inactive | inactive | inactive | inactive | inactive |  | inactive |  | inactive | inactive | inactive | inactive |  |
| CCC(C)Nc1ccc(NC(C)CC)cc1 (stereo unspecified) | 3.93 µM (active) | inactive | inactive | inactive | inactive | inactive | 2.08 µM (active) | 4.66 µM (active) | 10.4 µM (active) | inactive | inactive | 9.6 µM (active) | inactive |  |  |  |  |  |  |  |
| O=C(Oc1ccccc1)Oc1ccccc1 | inactive | inactive | inactive | inactive | inactive | inactive | inactive | inactive | inactive | inactive |  | inactive | inactive | inactive |  |  | inactive | inactive | inactive |  |
| Cc1ccc2c(Br)cc(Br)c(O)c2n1 | inactive | inactive | inactive | inactive | inactive | inactive | inactive | inactive | inactive | inactive | inactive | inactive | inactive |  |  |  | inactive | inactive | inactive |  |
| CCN(CC)c1ccc(N=Nc2ccccc2)cc1 | inactive | inactive | inactive | inactive | inactive | inactive | inactive | inactive | inactive | inactive | inactive | inactive | inactive | inactive | inactive | inactive | inactive | inactive |  | inactive |
